# The entries come from a sample that favours hits as a whole.
# TbREL1 primary = TbREL1 inhibition, primary screen; P86926; TbREL1 RNA ligation, FRET fluorescence; inhibition, % at 9.66 µM; 0.49% of 89,000 active;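 active = inhibition above the mean inhibition across all screened compounds plus 3 SD, cut at about 11% in these data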;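 note: 0% = plate median of test wells and 100% = NSC42067 control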
# Target sequence (P86926 whole entry, looked up): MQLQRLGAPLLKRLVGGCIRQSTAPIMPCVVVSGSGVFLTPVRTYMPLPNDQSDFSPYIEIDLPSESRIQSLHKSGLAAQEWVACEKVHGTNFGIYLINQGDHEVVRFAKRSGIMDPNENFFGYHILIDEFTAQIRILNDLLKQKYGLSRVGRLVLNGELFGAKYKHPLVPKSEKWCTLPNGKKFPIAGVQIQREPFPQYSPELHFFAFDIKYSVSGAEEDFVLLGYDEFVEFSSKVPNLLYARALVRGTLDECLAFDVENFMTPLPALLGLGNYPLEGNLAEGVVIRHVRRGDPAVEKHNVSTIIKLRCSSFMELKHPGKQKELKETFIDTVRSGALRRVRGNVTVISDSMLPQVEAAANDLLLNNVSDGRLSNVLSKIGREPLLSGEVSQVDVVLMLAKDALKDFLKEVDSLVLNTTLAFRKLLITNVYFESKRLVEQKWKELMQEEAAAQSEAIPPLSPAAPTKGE
# TbREL1 conf = TbREL1 inhibition, confirmation. 37% of 390 active. inhibition, % at 9.66 µM. TbREL1 RNA ligation, FRET fluorescence. AID 1117282. shares compounds with TbREL1 primary;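 active = mean inhibition across replicates above a set limit taken from the earlier primary screen, cut at about 11% in these data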;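 note: 0% = REL1 with substrate and DMSO and 100% = REL1 plus control inhibitor NSC42067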
# Numbers without * were called inactive.
SMILES,TbREL1 primary,others
COC(=O)C1=C(C)N(Cc2ccccc2C(F)(F)F)C(=NCc2ccc(OC)cc2)NC1c1ccc(Cl)cc1 (centres undefined),11.8*,TbREL1 conf=16.5*
O=C(NCCO)[C@H](Cc1ccccc1)NC1(C(=O)NCCc2c[nH]c3ccccc23)CCCCC1,-8.3,
NC(=O)[C@H]1CC2(CC(c3cccc(NC(=O)[C@H]4CCC(=O)N4)c3)=NO2)CN1C(=O)c1ccccc1 (some centres undefined),20.1*,TbREL1 conf=25.7*
COC(=O)C1=C(C)N(Cc2ccccc2)C(=NCc2cc(OC)c(OC)c(OC)c2)N[C@H]1CCc1ccccc1,3.4,
COC(=O)Cn1nc(-c2ccccc2)c2cccc(C(F)(F)F)c21,3.1,
CN(C)C(=O)COc1ccc(C(=O)/C=C/c2cccnc2)cc1,8.5,
Cc1ccc(S(=O)(=O)N2CCN(CC(=O)NC(C)c3ccccc3)CC2)cc1 (centres undefined),1.6,
CC1=C(C(=O)N(C(C)C)C(C)C)CC(CC(=O)NCCCN(C)C)C(=O)N1Cc1ccc(C(C)(C)C)cc1 (centres undefined),17.3*,TbREL1 conf=11.0
O=C(Nc1cccc(Cl)c1)NC1CCCCC1,6.1,
NC(=O)[C@@H]1CC2(CC(c3cccc(NC(=O)CC(c4ccccc4)c4ccccc4)c3)=NO2)CN1C(=O)c1ccc(Cl)cc1 (some centres undefined),0.5,
CC(C)c1nc(N(C)S(C)(=O)=O)nc(-c2ccc(F)cc2)c1/C=C/[C@H](O)C[C@@H](O)CC(=O)O,0.8,
Cc1ccc(C(C(=O)NC2CCCCC2)N(C(=O)Cc2c[nH]c3ccccc23)c2ccccc2C)o1 (centres undefined),-0.5,
COc1ccccc1CCC(=O)OCC(=O)NC1CC1,34.5*,TbREL1 conf=4.8
CCOc1ccc(CCNC(=O)Cc2ccccc2)cc1OCC,-3.4,
COc1cccc(NC(=O)C2CCCN2C(=O)NCc2ccccc2)c1 (centres undefined),1.2,
C#CCOCCOCCOCCNc1nc(N2CCN(C(=O)[C@H]([C@@H](C)CC)n3cc(CCCCN)nn3)CC2)nc(N2CCN(C(=O)[C@H](C)n3cc(CCC(=O)O)nn3)CC2)n1,6.8,
CN(C)CCCNc1ncnc2oc(-c3ccccc3)c(-c3ccccc3)c12,11.7*,TbREL1 conf=5.7
O=C(COc1ccccc1)Nc1c(Cl)ccc2nsnc12,-1.8,
O=C(Nc1ccc(F)c(Cl)c1)c1ccccc1,0.1,
C=CCN1C/C(=C/c2ccccc2)N2C(=O)CC(c3ccccc3)N=C12 (centres undefined),-0.9,
CC(C)Nc1nc(NCCOc2ccccc2)c2sccc2n1,13.5*,TbREL1 conf=7.1
Cc1ccccc1CS(=O)(=O)Cc1ccc(C(=O)Nc2cccc(Cl)c2F)o1,-1.9,
O=C(N1CCCC1)n1ncc(-c2ccc(-c3ccccc3)cc2)n1,0.1,
COc1ccc(C(=O)O)cc1S(=O)(=O)N(C)CCc1ccccn1,-0.6,
Cc1cc(-c2n[nH]c(=S)n2N=Cc2ccc(-c3ccccc3)cc2)n[nH]1,-9.1,
SMILES,TbREL1 primary,others
C/C(CC(=O)Nc1ccccn1)=N\NC(=O)c1ccccc1O,22.3*,TbREL1 conf=5.2
COc1ccc(C[C@H]2CN3C(=NC[C@@H]3Cc3ccc(O)cc3)N2CCNC(=O)c2ccc(C)c(Br)c2)cc1,9.4,
CCn1c2ccccc2c2cc(C=NNC(=O)c3cc(-c4ccc(OC)cc4)n[nH]3)ccc21,2.7,
CC1(C)CC(=O)C=C(Nc2ccccc2NC(=O)c2cccc(F)c2F)C1,-2.2,
O=C(O)c1cc(N2C(=O)C=CC2=O)cc(N2C(=O)C=CC2=O)c1,84.8*,TbREL1 conf=30.4*
CC(NCC(O)COc1ccc2ccccc2c1)c1ccccc1 (centres undefined),13.8*,TbREL1 conf=14.5*
CCOC(=O)CNC(=O)CSc1nnc(-c2ccc(C(C)(C)C)cc2)n1-c1ccc(Cl)cc1,5.2,
Oc1ccc(-c2cn3c(n2)SCC3)cc1,-3.5,
COC(=O)C(Cc1ccc(O)cc1)NC(=O)Cn1cc(C)c(=O)[nH]c1=O (centres undefined),11.2*,TbREL1 conf=3.1
COC(=O)[C@]12C[C@H](CC(=O)NCc3ccc(C)o3)C(=O)N(Cc3ccc(Cl)cc3Cl)C1=C[C@H](COCc1ccccc1)O[C@@H]2C,-0.6,
COc1ccc(-c2nc(SC)n(S(=O)(=O)c3ccccc3)n2)cc1,2.1,
COc1cc(NC(=O)c2cc(C)on2)cc(C(=O)Nc2cccc(C(F)(F)F)c2)c1,7.3,
COc1ccc(Nc2nc(NCc3ccco3)nc(N)c2[N+](=O)[O-])cc1,-0.5,
Cc1ccc(C)c(NC(=O)CN(C)C(=O)c2ccc3c(=O)n4c(nc3c2)CCC4)c1,0.3,
O=S(=O)(Nc1cccc(-c2cn3c(n2)SCC3)c1)c1ccccc1F,-4.2,
O=c1c(O[C@H]2O[C@@H](CO)[C@H](O)[C@@H](O)[C@@H]2O)c(-c2ccc(O)cc2)oc2cc(O)cc(O)c12,3.4,
CCOc1ccccc1C(=O)Nc1ccc(C(=O)NCC2COc3ccccc3O2)cc1 (centres undefined),3.4,
S=c1[nH]nc(-c2n[nH]c3c2CCC3)n1N=Cc1c2ccccc2cc2ccccc12,0.4,
COc1ccc(NC(=O)CSc2nnc(-c3n[nH]c4c3CCC4)n2N)cc1OC,-0.2,
COc1cccc(N2CCN(CC(=O)NCc3cccc(OC)c3OC)CC2)c1,-4.1,
COC(=O)C1=C(C)N(Cc2ccc(Cl)cc2)C(=S)NC1c1ccccc1 (centres undefined),1.2,
Cc1ccc(C2(C)NC(=O)N(CC(=O)NCCC3=CCCCC3)C2=O)cc1 (centres undefined),-0.8,
Cc1nc(C)n(CC(O)COc2ccc3ccccc3c2)n1 (centres undefined),-2.6,
O=C(c1ccc(F)cc1Cl)N1CCCC(c2nc(-c3cccs3)no2)C1 (centres undefined),-4.3,
CCn1c(=O)n(CC(=O)N2CCOCC2)c(=O)c2ccccc21,-3.1,
SMILES,TbREL1 primary,others
O=c1c(-c2cccc([N+](=O)[O-])c2)[n+]([O-])c2ccccc2n1O,12.1*,TbREL1 conf=4.5
Nc1ncc(CCN2CCOCC2)c(-c2ccc(F)cc2)n1,14.6*,TbREL1 conf=1.8
Nc1c(C(=O)N/N=C/c2cccnc2)oc2nc(-c3ccco3)cc(-c3ccco3)c12,15.9*,TbREL1 conf=4.0
COc1cc(-c2nnc(SCC(=O)N3C(C)CCCC3C)o2)cc(OC)c1OC (centres undefined),-1.2,
COc1ccc(-c2cc(C(=O)N3CCCC3)no2)cc1,3.7,
COc1ccc(-c2oc3ncnc(N)c3c2-c2ccccc2)cc1,3.8,
CC(C)(N[C@@H](Cc1c[nH]c2ccccc12)C(=O)NCCc1c[nH]c2ccccc12)C(=O)NC1CCCCC1,-4.1,
Cc1ccccc1CN1CCCCC(NC(=O)c2cccc([N+](=O)[O-])c2)C1=O (centres undefined),-1.1,
COC(=O)C1=C(C)N(Cc2ccc(F)cc2)C(=S)NC1c1ccc(F)cc1 (centres undefined),-1.2,
O=C(NCCc1ccccc1F)c1ccc(Sc2ccccc2Cl)c([N+](=O)[O-])c1,-1.0,
COCCC(=O)N1CCC(Oc2ccc(C(=O)N3CCC[C@H]3CO)cc2)CC1,4.2,
COc1cc2c(cc1NC(=O)CSc1nnc(-c3cccnc3)n1-c1ccc(Br)cc1)oc1ccccc12,11.5*,TbREL1 conf=5.6
Cc1ccc(C)c(NC(=O)CN(C)C(=O)Cc2ccccc2)c1,-1.1,
COc1ccc2nc(C)cc(NCc3cccc(C(F)(F)F)c3)c2c1,12.6*,TbREL1 conf=15.5*
COC(=O)C1=C(C)N(Cc2ccccc2)C(=NCCc2c[nH]c3ccccc23)N[C@H]1c1cccc(F)c1,3.7,
Cc1ccc(NC(=O)CSc2nnc(-c3cc(-c4ccc(Cl)cc4)n[nH]3)n2N)cc1,3.7,
CC(=NNC(=O)CSc1nnc(-c2ccc(C(C)(C)C)cc2)n1-c1ccccc1)c1cccc2ccccc12,-2.4,
CCCC(=O)Nc1nnc(SCC)s1,2.7,
C[C@H]1CCCN1c1ccc2c(c1)O[C@H]1CCN(C1)S2(=O)=O,4.3,
COc1ccc(NC(=O)N2CCC(c3nc4ccc(Cl)cc4[nH]3)CC2)cc1OC,-1.7,
COC(=O)C1=C(C)N(Cc2ccc(Cl)cc2)C(=S)NC1c1ccc(F)cc1 (centres undefined),-4.9,
CCOc1ccc(-n2c(SCC(=O)Nc3ccc(S(=O)(=O)Nc4cc(C)nc(C)n4)cc3)nnc2-c2ccco2)cc1,-0.8,
NC(=O)C1CCN(c2ncc(Br)s2)CC1,1.3,
